# Bioassay records deposited in PubChem by National Center for Advancing Translational Sciences (NCATS).
# A selection: hits, their analogues and other compounds. The true share with any hit is near 16%.
# miR-21 act – qHTS Assay for Modulators of miRNAs and/orActivators of miR-21 | Potency, µM (titrated, usually from 38.3 µM), for inactives: at the top dose activity change, positive = activation, actives largely listed as activators | 340,000 tested, under 10 active | AID 2288, 2010 | HeLa miR-21 FLuc reporter, luciferase, 48 h;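 further: % of control where 0% means no effect; miR-21 action dims this reporter so a rising signal means less miR-21 action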
#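 Luminescence from a firefly luciferase reporter carrying a miR-21 binding site downstream, stably expressed under a CMV promoter in HeLa cells that make miR-21 endogenously, reports miRNA modulation after 48 h compound exposure up to approximately 40uM final.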
# TDP1 inh – qHTS Assay for Inhibitors of Tyrosyl-DNA Phosphodiesterase (TDP1). AID 485290, 2010. Potency, µM (doses to about 130 µM), without a hit: at the highest dose activity change, negative = inhibition, hits mostly inhibitors. recombinant TDP1, AlphaScreen DNA substrate cleavage. 350,000 compounds, 0.28% hits; further: potency means the concentration at half of the fitted maximal effect; on the % scale 0 is the no-effect control and ±100 the full control effect; nearly all actives have a fitted effect of over 40% in size
# Target sequence (Q9NUW8 whole entry, looked up): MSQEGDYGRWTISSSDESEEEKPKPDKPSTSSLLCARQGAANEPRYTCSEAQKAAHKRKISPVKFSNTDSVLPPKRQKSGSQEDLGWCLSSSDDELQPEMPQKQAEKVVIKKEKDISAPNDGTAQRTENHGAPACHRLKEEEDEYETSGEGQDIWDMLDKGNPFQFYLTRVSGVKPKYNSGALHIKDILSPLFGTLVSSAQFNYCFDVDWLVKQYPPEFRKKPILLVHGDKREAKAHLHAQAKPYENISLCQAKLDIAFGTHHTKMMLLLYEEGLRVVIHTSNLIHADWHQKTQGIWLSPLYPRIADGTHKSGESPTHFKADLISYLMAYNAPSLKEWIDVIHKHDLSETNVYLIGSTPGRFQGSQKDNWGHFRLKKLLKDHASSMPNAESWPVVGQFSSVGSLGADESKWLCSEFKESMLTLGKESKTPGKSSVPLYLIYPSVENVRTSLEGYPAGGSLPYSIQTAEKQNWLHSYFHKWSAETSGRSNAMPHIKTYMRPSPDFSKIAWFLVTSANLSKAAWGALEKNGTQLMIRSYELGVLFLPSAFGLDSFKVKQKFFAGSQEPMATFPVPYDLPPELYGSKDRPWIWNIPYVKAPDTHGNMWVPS
#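 Recombinant human Tdp1 (E. coli-expressed, 1 nM final) preincubated with compounds 15 min at room temperature, then 5'-biotin/3'-phosphotyrosine-FITC DNA substrate (15 nM final) added for 5 min. AlphaScreen beads (10 ug/ml final) added 10 min; cleavage lowers signal.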
# DT40 TDP1 no CPT – qHTS for Inhibitors of human tyrosyl-DNA phosphodiesterase 1 (TDP1): qHTS in cells in absence of CPT. DT40 Tdp1-/- hTDP1 cells, no CPT, ATP luminescence, 48 h. Potency, µM (doses to about 46.2 µM), for the others: at the top dose activity change, negative = growth inhibition, hits mostly inhibitors. 420,000 compounds, 15% hits. AID 686978, 2013; further: potency means the concentration at half of the fitted maximal effect; on the % scale 0 is the no-effect control and ±100 the full control effect; nearly all actives have a fitted effect of over 55% in size
#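 Readout: luminescence from CellTiter-Glo after 30 min in the dark at RT. Cells: DT40 Tdp1-/- with stable hTDP1, 400/well. Exposure: compounds alone, ≥48 hr, 37 °C.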
# TDP1 cell CPT – qHTS for Inhibitors of human tyrosyl-DNA phosphodiesterase 1 (TDP1): qHTS in cells in presence of CPT; Potency, µM (top dose mostly 46.2 µM), without a hit: top-dose activity change, negative = growth inhibition, actives largely listed as inhibitors; 420,000 compounds, 12% hits; chicken DT40 Tdp1-/-;hTDP1 cells + 20 nM CPT, ATP luminescence, 48 h; AID 686979, 2013; further: potency means the concentration at half of the fitted maximal effect; on the % scale 0 is the no-effect control and ±100 the full control effect; nearly all actives have a fitted effect of over 55% in size
#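 Cell growth measured by CellTiter-Glo luminescence after a minimum 48 h, 37 C compound exposure with 20 nM CPT in Tdp1-knockout DT40 cells stably expressing hTDP1, seeded 400/well; qHTS titration format.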
# uPA surface inh – qHTS for Inhibitors of Cell Surface uPA Generation. Potency, µM (highest dose often 38.3 µM), for the others: at the top dose activity change, negative = inhibition, hits mostly inhibitors. cell surface uPA generation assay, qHTS. 330,000 compounds, 0.31% hits. AID 540303, 2011; active means well fitted inhibition curve with a large enough effect; inconclusive means small, poorly fitted or top-dose-only effect; inactive means no such curve, though single readings can be large or run the other way; tested in mouse RAW 264.7 cells; further: potency means the concentration at half of the fitted maximal effect; on the % scale 0 is the no-effect control and ±100 the full control effect; nearly all actives have a fitted effect of over 55% in size
# * = called active by the depositor; u = inconclusive; x = no result shown. Unless noted, the call rests on the fitted dose curve; in most records, active means well fitted curve in the direction sought with a large enough effect; inconclusive means small, poorly fitted or top-dose-only effect, or another doubt; inactive means no such curve, though single readings can be large; an effect the other way counts as inactive or inconclusive.
SMILES,miR-21 act,TDP1 inh,DT40 TDP1 no CPT,TDP1 cell CPT,uPA surface inh
COc1cccc(-c2cccc(-c3nc(C(=O)NCCCN4CCOCC4)cc4c3[C@H](CCO)N(S(=O)C(C)(C)C)C4)c2)c1 (some centres not stated),x,x,18.4µM*,u,x
Cc1nc2c(Br)c3nc(C(F)(F)F)[nH]c3c(Br)c2[nH]1,-2.4%,-2.0%,-20.1%,-5.6%,4.9%
CC(C)(C)NC(=O)NC(=O)CN1CCN(C(c2ccccc2)c2ccccc2)CC1,-2.1%,5.0%,u,9.2µM*,-3.2%
CO/N=C(/CS(=O)(=O)c1ccc(C)cc1)c1ccc(OC)cc1,6.1%,5.0%,u,u,-4.4%
COc1ccc(Nc2ncc(C(=O)N3CCN(c4ccc(OC)cc4)CC3)c3ccccc23)cc1,u,5.9%,16.4µM*,23.1µM*,x
O=C(NCc1ccco1)C1CCN(c2ccc(S(=O)(=O)N3CCOCC3)cc2[N+](=O)[O-])CC1,-0.1%,0.0%,23.1µM*,u,2.0%
CCOC(=O)N1CCN(C(=O)/C=C/c2ccc([N+](=O)[O-])cc2)CC1,3.5%,0.0%,-21.1%,-6.3%,-10.0%
COc1ccc(C(CC(=O)N2CCN(c3ccccc3)CC2)c2c(OC)cc(OC)c3ccc(=O)oc23)cc1 (configuration not stated),10.4%,15.6%,u,20.6µM*,-4.3%
CC1C(=O)N(Cc2cn(Cc3ccco3)nn2)CCS(=O)(=O)N1Cc1ccc(-c2ccccc2)cc1 (configuration not stated),x,x,18.4µM*,u,x
CN(Cc1ccccc1)C(=O)COC(=O)c1cc(NS(=O)(=O)c2cccs2)ccc1O,12.9%,-2.7%,u,u,-13.5%
CCC(=O)Oc1ccc(C/C(=N\O)c2ccc(O)cc2O)o1,18.8%,-13.9%,18.4µM*,u,-18.1%
COc1cccc(N2CCN(c3nc(C)cc(C)c3C#N)CC2)c1,4.7%,x,u,-21.2%,16.9%
CS(=O)(=O)NN1C(=O)c2ccccc2NC12CCCC2,1.6%,0.0%,3.5%,-1.3%,1.6%
CCc1nccn1-c1cc(C(C)(C)C)nc2c(-c3ccc(Cl)cc3)cnn12,-34.6%,4.1%,18.4µM*,u,1.7%
CCn1cc(C(=O)NC2CCCCCC2)c(=O)c2ccc(C)nc21,-1.1%,x,u,u,u
CCOc1ccc(CCN2C(=O)C(=O)N([C@@H](CC(C)C)CN3CCC[C@@H]3CN3C(=O)C(=O)NC[C@@H]3Cc3ccccc3)C[C@@H]2Cc2ccc(O)cc2)cc1,x,x,u,u,5.1%
CCN(CC)C(=O)c1ccc2c(c1)N(Cc1ccc(C(F)(F)F)cc1)C(=O)c1ccccc1S2,23.2%,7.0%,18.4µM*,16.4µM*,x
COc1ccc(NC(=O)C(=O)NCCc2csc3nc(-c4ccccc4F)nn23)cc1OC,-5.6%,1.8%,2.9%,-0.1%,x
CC1=Nc2cc(C(=O)NCCCOC(C)C)ccc2Sc2ccccc21,18.0%,2.6%,20.6µM*,16.4µM*,-2.7%
CCCOc1ccc(-c2c(C(=O)N/N=C(\C)c3cccs3)nnn2-c2nonc2N)cc1,-0.3%,1.9%,13.7%,-15.7%,5.0%
C[C@H]1C(=O)N(C)CCN1C(=O)c1ccc(OC2CCN(CCc3ccccc3)CC2)cc1,x,x,-0.4%,-0.3%,x
CCN(CC)C(=O)c1cc2c(=O)oc3ccccc3c2s1,-6.0%,-2.6%,5.6%,-5.5%,2.8%
Cc1ccc2nc3n(c(=O)c2c1)-c1cc2ccccc2cc1C(=O)NC3CC(C)C (configuration not stated),x,x,16.4µM*,16.4µM*,x
CCCCOC(=O)c1ccc(NC(=O)CSc2nncn2C)cc1,-10.4%,5.9%,-2.7%,u,-6.5%
